Measured values taken from PubChem BioAssay (Tox21).
Inconclusive results are not listed. Entries that show only a call come without a potency. Activity calls are given as the source filed them. The call rests on the fitted dose curve; in most records, active means well fitted cell-killing curve with a large enough effect in the repeat runs; inconclusive means weak or mixed curves, or effect the other way; inactive means no such curve, though single readings can be large or run the other way.

Test: qHTS assay to identify small molecule antagonists of the retinoid-related orphan receptor gamma (ROR-gamma) signaling pathway - cell viability counter screen (AID 1159520); further: nearly all actives have a fitted effect of over 50% in size
Details: Tet-on RORgamma CHO cells viability, ATP luminescence, 16 h; series mostly up to 92.4 µM
Description: U.S. Tox21 Program National Center for Advancing Translational Sciences [NCATS] NIH Chemical Genomics Center [NCGC] U.S. Environmental Protection Agency [EPA] National Institutes of Environmental Health Sciences [NIEHS] National Toxicology Program [NTP] U.S. Food and Drug Administration [FDA] Tox21 Assay Overview: Nuclear steroid hormone receptors are involved in many biological processes including inflammatory responses, cell proliferation, and apoptosis. Environmental factors or compounds disrupting these nuclear receptor pathways and gene expression may promote susceptibility to immunotoxicants and autoimmune diseases. One important group of these expression factors are the retinoid-related orphan receptors. To assess compounds that may interfere with the retinoid-related orphan receptor gamma (ROR-gamma) transcription factor, a cell-based luciferase assay was used. The CHO cell-based assay utilizes a TET-inducible ROR expression factor and ROR response element-LUC reporter gene. Reporter gene activity was induced using Doxycycline Hyclate and measured after 16 hr incubation. Tet-on ROR gamma CHO cells were used to screen against the Tox21 10K compound library for cytotoxicity by measuring the viability of the cells based on the quantitation of the ATP.
Tox21 Assay Protocol Summary: Tet-on ROR gamma CHO cells were dispensed at 1,000 cells in 4 uL of culture medium per well into white wall/solid bottom 1536-well plates using a Multidrop Combi (Thermo Scientific, Waltham, MA) dispenser. Following incubation at 37 C and 5% CO2 for 4 hr, 23 nL of compounds dissolved in DMSO, positive controls or DMSO only were transferred by a Pintool station (Kalypsys, San Diego, CA) and after 2 hr incubation at 37 C, one ul of 1 uM (final concentration) of Doxycycline Hyclate was added to all the wells by using a Flying Reagent Dispenser (FRD) (Aurora Discovery, San Diego, CA). After 16 hr incubation at 37 C and 5% CO2, 5 uL of CellTiter-Glo reagent (Promega Corporation, Madison, WI) was added to each assay plate using FRD. After 30 min incubation at room temperature, luminescence was quantified on a ViewLux plate reader (Perkin Elmer, Waltham, MA).
Potency means the concentration at half of the fitted maximal effect.

SMILES | Potency
CC(Cc1cccc(C(F)(F)F)c1)NCCOC(=O)c1ccccc1 (stereo not given) | inactive
CC1=CCC(C(C)C)C=C1 (stereo not given) | inactive
CC(=O)N(O)CCCCCNC(=O)CCC(=O)N(O)CCCCCNC(=O)CCC(=O)N(O)CCCCCN | inactive
Nc1nc(N)c(-c2ccccc2)s1 | inactive
CCCCOc1cc(C(=O)OCCN(CC)CC)ccc1N | inactive
CN1CCN(C2=Nc3cc(Cl)ccc3Nc3ccccc32)CC1 | inactive
Cc1ccc2c(ccc3ccccc32)c1 | inactive
COc1ccc(OC)c(OC)c1 | inactive
CC(C)NCC(O)c1cc(O)cc(O)c1 (stereo not given) | inactive
CC(=O)OC/C=C/c1ccccc1 | inactive
C=CC(=O)OCCOC(=O)CCC(=O)O | inactive
CC(C)NCC(O)COc1ccc(CC(N)=O)cc1 (stereo not given) | inactive
CC(=O)O[C@H]1C[C@@H]2CC[C@@H]3[C@H](CC[C@@]4(C)[C@H]3C[C@H]([N+]3(C)CCCCC3)[C@@H]4OC(C)=O)[C@@]2(C)C[C@@H]1N1CCCCC1 | inactive
COc1ccc2[nH]c(S(=O)Cc3ncc(C)c(OC)c3C)nc2n1 (stereo not given) | inactive
CCCCCCCCCC(=O)OCC | inactive
C#CCOC(=O)[C@@H](C)Oc1ccc(Oc2ncc(Cl)cc2F)cc1 | inactive
CN1CCN(C2=Nc3ccccc3Sc3ccc(Cl)cc32)CC1 | inactive
Oc1ccc(Cc2ccccc2)cc1 | inactive
CC[C@H](C)[C@@H](C(=O)O)n1sc2ccccc2c1=O | inactive
Nc1ccc(C(=O)Nc2ccccc2N)cc1 | inactive

SMILES | Potency
O=C1CCCCCO1 | inactive
O=C(O)C(c1ccc(Cl)cc1)c1ccc(Cl)cc1 | inactive
CCC(=O)OC(C)(C)C1CC=C(C)CC1 (stereo not given) | inactive
CCCCCCCCCCCCC(=O)O | inactive
Cc1cccc(OCCOc2cccc(C)c2)c1 | inactive
CC(C)(C)C1CCCCC1O (stereo not given) | inactive
CCCCCCCCCCCCCCC1CO1 (stereo not given) | inactive
CC(=O)c1ccc2c(c1)[C@H](NC(=O)c1ccc(F)cc1)[C@@H](O)C(C)(C)O2 | inactive
Nc1ccc(C(=O)N2CC3CC(CN(Cc4ccccc4)C3)C2)cc1 | inactive
CC/C(=C\C(=N/O)C(N)=O)C(C)[N+](=O)[O-] (stereo not given) | inactive
CNS(=O)(=O)Cc1ccc2[nH]cc(CCN(C)C)c2c1 | inactive
CC1=CC(=O)/C(=C(/C)O)C(=O)O1 | inactive
O=C(O)Cc1cc(I)c(Oc2ccc(O)c(I)c2)c(I)c1 | inactive
CCCCCCCCC(CO)CCCCCC (stereo not given) | inactive
Cc1ccccn1 | inactive
Cc1cc(O)ccc1N | 54.8 µM (active)
COc1cc(C(C)(C)C)c(O)c(C(C)(C)C)c1 | inactive
CC(=O)OCCc1ccccc1 | inactive
c1ccc(OCc2ccc(CCCN3CCOCC3)cc2)cc1 | inactive
O=[N+]([O-])c1cccc(Cl)c1Cl | inactive
